Where “and” joins values, the source holds several entries; their conditions need not be identical. Equal values may be shown once. Unmarked numbers belong to inactive results. The rule behind the calls is not given here.
The molecules below were run against Serine/threonine-protein kinase PLK1 (Homo sapiens) (UniProt P53350) (assay: Plk1 polo box domain binding inhibitors, SAR follow-up, biochemical, fluorescence polarization, purchased analogs (AID 1053)). Details: Plk1 PBD fluorescence polarization peptide binding; at 20 µM; stronger effect = higher value.
Chain of Serine/threonine-protein kinase PLK1 (Homo sapiens) (P53350 whole entry, looked up, the tested form may be a part): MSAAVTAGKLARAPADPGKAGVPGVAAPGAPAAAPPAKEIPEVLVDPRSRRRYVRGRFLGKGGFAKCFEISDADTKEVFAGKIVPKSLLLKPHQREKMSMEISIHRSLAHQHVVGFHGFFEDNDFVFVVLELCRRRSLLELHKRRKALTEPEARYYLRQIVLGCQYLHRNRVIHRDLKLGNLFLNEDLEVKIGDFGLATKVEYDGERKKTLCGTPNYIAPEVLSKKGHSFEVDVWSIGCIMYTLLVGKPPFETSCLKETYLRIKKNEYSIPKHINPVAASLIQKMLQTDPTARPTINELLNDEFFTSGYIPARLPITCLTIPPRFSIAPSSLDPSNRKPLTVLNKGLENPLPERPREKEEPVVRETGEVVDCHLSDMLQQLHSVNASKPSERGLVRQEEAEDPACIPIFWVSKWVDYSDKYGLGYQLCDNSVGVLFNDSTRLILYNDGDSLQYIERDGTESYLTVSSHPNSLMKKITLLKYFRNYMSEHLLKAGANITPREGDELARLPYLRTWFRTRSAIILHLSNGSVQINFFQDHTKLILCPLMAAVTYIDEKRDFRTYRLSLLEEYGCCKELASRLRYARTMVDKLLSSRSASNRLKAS

First: Cn1c(=O)c2nc(-c3ccccc3)c(=O)n(C)c2n(C)c1=O
Second: Cn1c(=O)[nH]c2nnc(-c3ccc(Cl)cc3)nc2c1=O
The inhibition of the first is lower: -37.8% for the first, 28.8% for the second.

First: CC(=O)N(/N=C1\Sc2ccccc2C1=O)c1ccccc1Cl
Second: CC(=O)N(CN1C(=O)c2ccccc2C1=O)c1ccc(C)cc1
The inhibition of the first is lower: -48.1% for the first, -31.4% for the second.

First: CCCCCCC(=O)N(CN1C(=O)c2ccccc2C1=O)c1ccccc1
Second: COc1ccccc1N(CN1C(=O)c2ccc([N+](=O)[O-])cc2C1=O)C(C)=O
The inhibition of the first is higher: -23.4% for the first, -55.2% for the second.

Going from `CCN(CC)CCOC(=O)c1ccc(N=Cc2c(O)n(C)c(=O)[nH]c2=O)cc1` to `CCOC(=O)c1ccc(NC(=O)C2CC(=O)NC(=NC)S2)cc1` (stereo not given), the inhibition rises from -180% to -37.5%.

Going from `CCOC(=O)c1ccc(NC(=O)c2cc(=O)[nH]c3ccccc23)cc1` to `CCOC(=O)c1ccc(NC(=O)c2cc(C)cc(C)c2)cc1`, the inhibition rises from -81.3% to -13.8%.

First: CC(=O)N(CN1C(=O)c2cccc([N+](=O)[O-])c2C1=O)c1ccc2c(c1)oc1ccccc12
Second: CCCOC(=O)c1ccc(NC(=O)c2ccc(C)c(I)c2)cc1
The inhibition of the first is lower: -35.9% for the first, -23.6% for the second.

`CCOC(=O)c1ccc(NC(=O)C2C3CCC(C3)C2C(=O)O)cc1` (stereo not given) gave an inhibition of -61.5%.

With `CCOC(=O)c1ccc(NC(=O)c2ccc3snnc3c2)cc1` the inhibition was -21.6% and -22.3%.
For `COc1ccccc1N(/C=C1\Sc2ccccc2C1=O)C(C)=O`, the inhibition was -288% and -274%.

From PubChem BioAssay AID1053 (University of Pittsburgh Molecular Library Screening Center, 2008)
